Data published in the supplement of paper PMC4466236.
The full ranking holds about 33,000 sequences; the median of “E-score (dimensionless, -0.5 to 0.5)” is about -0.058, and the highest 2% start at about 0.35. Only a selection was taken, and the highest values are over-represented in it overall.

tested on: MvaT; experiment: PBM 8-mer E-score (mean of HK and ME arrays) (E-score (dimensionless, -0.5 to 0.5)); higher = stronger relative binding preference
Experimental: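 Protein binding microarray: GST-tagged full-length MvaT (P. aeruginosa PAO1) bound to two universal double-stranded 60-mer arrays (ME and HK), each with a constant 25-mer primer and a variable 35-mer region covering all 8-mers. The 8-mer E-score (rank-based, range -0.5 to 0.5, >0.45 = specific binding) is the mean of the two arrays.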

Sequence | PBM 8-mer E-score
AATATTCA | 0.312
CGTCCTCA | -0.231
ATAGTAAA | 0.327
ATCAGGCG | -0.0225
ACTATACA | 0.241
CTTATAAG | 0.394
GTAATTAC | 0.393
ATTTTAAG | 0.225
CAATTAAA | 0.305
CCTGCACG | -0.224
CGGTGGCA | -0.169
GCCTAATA | 0.133
CATTAAGG | 0.0854
GTATATTA | 0.438
CATAGGAG | 0.0253
CTTTTACA | 0.0261
ACATAAAG | 0.101
GCTCGAGA | -0.152
CGTGAAGC | -0.218
AGTATTAT | 0.42
ATACACAA | 0.154
TAAACAGA | 0.188
AAGTTAGA | 0.302
ATCTATAG | 0.146
CTGTGTGC | 0.0347

Sequence | PBM 8-mer E-score
GGCCAGAA | -0.026
TACGACAA | 0.131
ATACATAT | 0.394
GGGCTGAA | -0.257
TAGTATAA | 0.384
ATGGCACA | -0.0727
CGTAATAC | 0.208
CAGAAGGC | -0.229
GGGCTCCA | -0.168
GTTTAATA | 0.407
TACATACA | 0.301
CATAAGGG | -0.214
ACAAAATA | 0.39
ACCGTAGA | -0.0538
CGATTATA | 0.292
GTAACTGA | 0.199
CCGCACGA | -0.13
GTTATAAC | 0.434
CCAGTTAC | 0.14
CTAATTAG | 0.35
CACAGACG | -0.11
AATTAAGT | 0.395
GATTTGTA | 0.205
CACGCTCG | -0.168
AAGCAGGT | 0.0586

Sequence | PBM 8-mer E-score
TCTCCTCA | -0.177
AATTATAC | 0.342
AATATCAA | 0.338
ACTGTAAA | 0.266
CAAAACAC | 0.0954
GGGAACTA | -0.0248
CTGTTACA | 0.111
GCTTAATA | 0.352
AAAAGTTT | 0.352
ATCTGTGA | -0.0144
ACTTCTCC | 0.2
GTATGAAA | 0.222
GGGATATA | 0.218
CAAAGTTA | 0.265
ACTGGAAT | 0.118
AGATTATC | 0.255
ATCTTGCC | 0.0286
ACCTTATA | 0.266
AACTTTCA | 0.351
ATAACAAC | 0.228
AATGTTAC | 0.186
ACTAAAAT | 0.39
AATATTTG | 0.349
GAGCTGGC | -0.277
ATGAATTA | 0.295

Sequence | PBM 8-mer E-score
ATATAAGC | 0.311
ACTTTAAA | 0.404
AAACCATA | 0.251
AATTAATA | 0.449
ATTAAACG | 0.284
AGAATTAT | 0.315
CTTCGAGC | -0.301
ATAATTAC | 0.378
TAGGAAGA | 0.048
GTATACTA | 0.373
ACGTATTG | 0.183
CCATTATA | 0.302
CTATTTAA | 0.274
CTATAATC | 0.295
AGATAGAT | 0.152
AATAACAA | 0.38
GACCAACC | -0.0441
GAGATTTA | 0.0378
TCATCGAA | -0.15
AGTGCCGA | -0.0895
AAAGTTCA | 0.322
GAATAAAA | 0.354
CTAAATGA | 0.126
TATCGAAA | 0.144
AGGTCGTG | -0.0505

Sequence | PBM 8-mer E-score
AAAGTAGG | 0.0451
AGCCCGGA | -0.201
AATTTTTG | 0.194
ACTTAATG | 0.287
AGTGCCGG | -0.0286
CCTCGAGC | -0.149
GAATGGGC | -0.16
AGTTAACT | 0.377
GTTTTATA | 0.243
GCAGGACC | -0.179
AAGTACTC | 0.137
AAATTCCG | 0.108
CCGAGCGC | -0.231
TAATTGTA | 0.305
AAGACAGC | 0.081
ACATTAAA | 0.359
CGGCTGCC | -0.286
ACATATAA | 0.446
TGCGGAAA | 0.107
AATGTATA | 0.366
AGGTTAAA | 0.0501
ATAATTGA | 0.338
ACTACTTA | 0.377
CATAGTTA | 0.178
TTATACAA | 0.359

Sequence | PBM 8-mer E-score
CCTAATAC | 0.104
GAACATAA | 0.256
CTAAGTAG | 0.0522
CGAGTATA | 0.195
CGCCGGCA | -0.168
ACAAACCA | 0.185
AGTCGACG | -0.209
CCGGATAC | -0.146
ATATGTAA | 0.309
GCTATAAA | 0.217
GCGATATA | 0.361
CATACATA | 0.277
GCCTCGTA | -0.109
TAGAATAA | 0.306
GAAAATTA | 0.304
AACAATAT | 0.362
ACGTTGAT | 0.0529
ATTGTTAG | 0.235
AATTATGA | 0.317
AGATTAAC | 0.173
AAACAATT | 0.346
GTGGCCAA | -0.191
CAAGTAGA | 0.141
ACTAGTAT | 0.357
ATCCATGC | -0.188

Sequence | PBM 8-mer E-score
CTTTTAAA | 0.361
AAGTATAA | 0.379
AGCAGACG | -0.169
CCCCACTA | -0.172
ATAAAGTG | 0.228
AGATATGG | 0.00259
CAATTAAG | 0.24
AGTAGGTG | -0.0642
AACTTATC | 0.351
CATTAAAC | 0.334
CGTCTCAG | -0.227
CAATTTAG | 0.2
CAGGATGG | -0.189
CCTTAAAA | 0.0816
ATATAACG | 0.406
GCTAGAGA | -0.188
GTTTAACA | 0.281
ATATTTCA | 0.329
CTTATAGA | 0.0191
CGCACACG | -0.149
TGATGGAA | 0.0193
GGTATAGA | 0.08
AGGCACCT | -0.217
AAAATACG | 0.184
ATTAATGC | 0.341
